Legend:
Assay in all cases: fluorescence anisotropy; 10 mM Tris-HEPES pH 7.5, 8% Ficoll, 0.05% NP-40, 135 mM KCl, 15 mM NaCl, 1 mM DTT, 0.1 mg/mL BSA; 2 nM DNA or 3 nM RNA; low values mean tight binding
Details in all cases: protein: recombinant; tags: N-terminal His6 and thrombin site, not removed; label: FAM; only (+) strand given; dsDNA, one strand shown
[1] = biological target: Sox2-HMG (His6 retained) E78A (Homo sapiens, UniProt P48431 38-121, E78A)
Procedure, shortened: (§1)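 Dissociation constants, fit in Kaleidagraph, are reported relative to wild type as a mutant-to-wild-type ratio. They come from polarization readings on a CLARIOstar after alanine-substituted Sox2-HMG domains, made by site-directed mutagenesis and Ni-NTA purified with the His6 tag retained, were titrated against 2 nM fluorescein-labeled DNA or 3 nM fluorescein-labeled RNA. Binding took place in Tris-HEPES pH 7.5 buffer for at least 1 h, and titrations were done in triplicate with three reads each.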

[2] = biological target: Sox2-HMG (His6 retained) S72A (Homo sapiens, UniProt P48431 38-121, S72A)
Chain of Sox2-HMG (His6 retained) S72A (P48431 other isoform, or with tags, fused parts or gaps S72A | S72A S72A): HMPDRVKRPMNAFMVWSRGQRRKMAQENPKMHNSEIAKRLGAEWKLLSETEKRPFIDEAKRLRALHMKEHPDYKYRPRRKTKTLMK
Procedure, shortened: as §1

[3] = biological target: Sox2-HMG (His6 retained) E104A (Homo sapiens, UniProt P48431 38-121, E104A)
Procedure, shortened: as §1

[4] = biological target: Sox2-HMG (His6 retained) K58A (Homo sapiens, UniProt P48431 38-121, K58A)
Procedure, shortened: as §1

[5] = biological target: Sox2-HMG (His6 retained) H67A (Homo sapiens, UniProt P48431 38-121, H67A)
Chain of Sox2-HMG (His6 retained) H67A (P48431 other isoform, or with tags, fused parts or gaps H67A | H67A H67A): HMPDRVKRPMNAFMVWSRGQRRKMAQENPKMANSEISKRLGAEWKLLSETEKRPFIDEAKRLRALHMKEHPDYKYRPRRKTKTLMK
Procedure, shortened: as §1

[6] = biological target: Sox2-HMG (His6 retained) K42A (Homo sapiens, UniProt P48431 38-121, K42A)
Chain of Sox2-HMG (His6 retained) K42A (P48431 other isoform, or with tags, fused parts or gaps K42A | K42A K42A): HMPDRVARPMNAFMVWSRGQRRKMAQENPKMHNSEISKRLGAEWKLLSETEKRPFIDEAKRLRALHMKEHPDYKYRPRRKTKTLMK
Procedure, shortened: as §1

[7] = biological target: Sox2-HMG (His6 retained) M45A (Homo sapiens, UniProt P48431 38-121, M45A)
Chain of Sox2-HMG (His6 retained) M45A (P48431 other isoform, or with tags, fused parts or gaps M45A | M45A M45A): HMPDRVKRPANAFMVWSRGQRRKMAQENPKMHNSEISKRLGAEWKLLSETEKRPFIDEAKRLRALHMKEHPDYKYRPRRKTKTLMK
Procedure, shortened: as §1

[8] = biological target: Sox2-HMG (His6 retained) N63A (Homo sapiens, UniProt P48431 38-121, N63A)
Chain of Sox2-HMG (His6 retained) N63A (P48431 other isoform, or with tags, fused parts or gaps N63A | N63A N63A): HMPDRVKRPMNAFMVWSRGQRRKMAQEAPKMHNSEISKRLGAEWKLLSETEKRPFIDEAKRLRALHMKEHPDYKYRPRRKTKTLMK
Procedure, shortened: as §1

[9] = biological target: Sox2-HMG (His6 retained) K115A (Homo sapiens, UniProt P48431 38-121, K115A)
Chain of Sox2-HMG (His6 retained) K115A (P48431 other isoform, or with tags, fused parts or gaps K115A | K115A K115A): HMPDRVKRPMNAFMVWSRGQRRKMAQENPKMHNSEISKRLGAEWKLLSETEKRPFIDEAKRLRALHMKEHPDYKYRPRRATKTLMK
Procedure, shortened: as §1

[10] = biological target: Sox2-HMG (His6 retained) E70A (Homo sapiens, UniProt P48431 38-121, E70A)
Chain of Sox2-HMG (His6 retained) E70A (P48431 other isoform, or with tags, fused parts or gaps E70A | E70A E70A): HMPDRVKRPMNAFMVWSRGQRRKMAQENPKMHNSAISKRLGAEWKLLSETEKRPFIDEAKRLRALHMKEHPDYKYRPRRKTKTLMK
Procedure, shortened: as §1

[11] = biological target: Sox2-HMG (His6 retained) K87A (Homo sapiens, UniProt P48431 38-121, K87A)
Chain of Sox2-HMG (His6 retained) K87A (P48431 other isoform, or with tags, fused parts or gaps K87A | K87A K87A): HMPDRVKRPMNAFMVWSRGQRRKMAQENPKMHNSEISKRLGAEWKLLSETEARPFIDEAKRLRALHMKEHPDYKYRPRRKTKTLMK
Procedure, shortened: as §1

[12] = biological target: Sox2-HMG (His6 retained) W79A (Homo sapiens, UniProt P48431 38-121, W79A)
Chain of Sox2-HMG (His6 retained) W79A (P48431 other isoform, or with tags, fused parts or gaps W79A | W79A W79A): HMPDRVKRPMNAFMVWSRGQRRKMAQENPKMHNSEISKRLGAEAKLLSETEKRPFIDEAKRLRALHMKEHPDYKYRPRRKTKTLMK
Procedure, shortened: as §1

[13] = biological target: Sox2-HMG (His6 retained) E62A (Homo sapiens, UniProt P48431 38-121, E62A)
Chain of Sox2-HMG (His6 retained) E62A (P48431 other isoform, or with tags, fused parts or gaps E62A | E62A E62A): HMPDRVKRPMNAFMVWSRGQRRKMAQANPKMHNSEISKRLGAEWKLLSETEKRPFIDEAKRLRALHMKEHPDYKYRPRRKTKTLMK
Procedure, shortened: as §1

[14] = biological target: Sox2-HMG (His6 retained) R114A (Homo sapiens, UniProt P48431 38-121, R114A)
Chain of Sox2-HMG (His6 retained) R114A (P48431 other isoform, or with tags, fused parts or gaps R114A | R114A R114A): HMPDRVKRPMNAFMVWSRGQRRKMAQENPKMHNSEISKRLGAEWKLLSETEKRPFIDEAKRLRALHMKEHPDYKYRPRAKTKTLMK
Procedure, shortened: as §1

[15] = biological target: Sox2-HMG (His6 retained) S69A (Homo sapiens, UniProt P48431 38-121, S69A)
Chain of Sox2-HMG (His6 retained) S69A (P48431 other isoform, or with tags, fused parts or gaps S69A | S69A S69A): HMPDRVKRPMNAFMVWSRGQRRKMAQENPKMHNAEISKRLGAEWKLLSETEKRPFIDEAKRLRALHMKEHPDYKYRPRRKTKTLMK
Procedure, shortened: as §1

[16] = biological target: Sox2-HMG (His6 retained) R96A (Homo sapiens, UniProt P48431 38-121, R96A)
Chain of Sox2-HMG (His6 retained) R96A (P48431 other isoform, or with tags, fused parts or gaps R96A | R96A R96A): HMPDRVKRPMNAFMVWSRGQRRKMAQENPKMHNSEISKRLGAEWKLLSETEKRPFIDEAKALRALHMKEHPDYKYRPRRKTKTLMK
Procedure, shortened: as §1

[17] = biological target: Sox2-HMG (His6 retained) R40A (Homo sapiens, UniProt P48431 38-121, R40A)
Chain of Sox2-HMG (His6 retained) R40A (P48431 other isoform, or with tags, fused parts or gaps R40A | R40A R40A): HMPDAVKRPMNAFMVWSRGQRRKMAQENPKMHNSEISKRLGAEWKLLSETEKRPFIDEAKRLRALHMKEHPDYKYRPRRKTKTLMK
Procedure, shortened: as §1

[18] = biological target: Sox2-HMG (His6 retained) W51A (Homo sapiens, UniProt P48431 38-121, W51A)
Chain of Sox2-HMG (His6 retained) W51A (P48431 other isoform, or with tags, fused parts or gaps W51A | W51A W51A): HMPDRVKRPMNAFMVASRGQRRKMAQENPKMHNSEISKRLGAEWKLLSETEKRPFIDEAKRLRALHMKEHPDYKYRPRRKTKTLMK
Procedure, shortened: as §1

[19] = biological target: Sox2-HMG (His6 retained) S83A (Homo sapiens, UniProt P48431 38-121, S83A)
Chain of Sox2-HMG (His6 retained) S83A (P48431 other isoform, or with tags, fused parts or gaps S83A | S83A S83A): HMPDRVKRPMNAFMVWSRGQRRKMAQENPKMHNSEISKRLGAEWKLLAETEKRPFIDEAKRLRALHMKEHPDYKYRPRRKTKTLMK
Procedure, shortened: as §1

[20] = biological target: Sox2-HMG (His6 retained) R111A (Homo sapiens, UniProt P48431 38-121, R111A)
Chain of Sox2-HMG (His6 retained) R111A (P48431 other isoform, or with tags, fused parts or gaps R111A | R111A R111A): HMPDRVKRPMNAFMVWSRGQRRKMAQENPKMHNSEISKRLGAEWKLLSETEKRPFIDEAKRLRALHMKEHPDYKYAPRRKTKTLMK
Procedure, shortened: as §1

[21] = biological target: Sox2-HMG (His6 retained) E84A (Homo sapiens, UniProt P48431 38-121, E84A)
Chain of Sox2-HMG (His6 retained) E84A (P48431 other isoform, or with tags, fused parts or gaps E84A | E84A E84A): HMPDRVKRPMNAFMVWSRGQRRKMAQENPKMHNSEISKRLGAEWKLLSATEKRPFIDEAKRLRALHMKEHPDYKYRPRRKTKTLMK
Procedure, shortened: as §1

[22] = biological target: Sox2-HMG (His6 retained) K95A (Homo sapiens, UniProt P48431 38-121, K95A)
Chain of Sox2-HMG (His6 retained) K95A (P48431 other isoform, or with tags, fused parts or gaps K95A | K95A K95A): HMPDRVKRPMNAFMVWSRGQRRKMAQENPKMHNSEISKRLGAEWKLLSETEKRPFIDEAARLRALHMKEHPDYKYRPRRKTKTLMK
Procedure, shortened: as §1

[23] = biological target: Sox2-HMG (His6 retained) F48A (Homo sapiens, UniProt P48431 38-121, F48A)
Chain of Sox2-HMG (His6 retained) F48A (P48431 other isoform, or with tags, fused parts or gaps F48A | F48A F48A): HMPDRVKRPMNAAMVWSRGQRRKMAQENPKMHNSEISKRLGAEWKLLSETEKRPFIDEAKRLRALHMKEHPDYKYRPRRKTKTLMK
Procedure, shortened: as §1

[24] = biological target: Sox2-HMG (His6 retained) R74A (Homo sapiens, UniProt P48431 38-121, R74A)
Chain of Sox2-HMG (His6 retained) R74A (P48431 other isoform, or with tags, fused parts or gaps R74A | R74A R74A): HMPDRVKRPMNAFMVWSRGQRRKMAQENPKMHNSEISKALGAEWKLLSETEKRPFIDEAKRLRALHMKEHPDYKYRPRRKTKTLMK
Procedure, shortened: as §1

[25] = biological target: Sox2-HMG (His6 retained) Q61A (Homo sapiens, UniProt P48431 38-121, Q61A)
Chain of Sox2-HMG (His6 retained) Q61A (P48431 other isoform, or with tags, fused parts or gaps Q61A | Q61A Q61A): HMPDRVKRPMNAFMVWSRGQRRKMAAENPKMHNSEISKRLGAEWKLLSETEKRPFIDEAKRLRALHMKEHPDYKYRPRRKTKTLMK
Procedure, shortened: as §1

[26] = biological target: Sox2-HMG (His6 retained) R88A (Homo sapiens, UniProt P48431 38-121, R88A)
Chain of Sox2-HMG (His6 retained) R88A (P48431 other isoform, or with tags, fused parts or gaps R88A | R88A R88A): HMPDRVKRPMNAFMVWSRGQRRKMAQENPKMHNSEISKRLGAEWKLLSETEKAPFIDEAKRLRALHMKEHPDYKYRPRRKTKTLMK
Procedure, shortened: as §1

[27] = biological target: Sox2-HMG (His6 retained) K73A (Homo sapiens, UniProt P48431 38-121, K73A)
Chain of Sox2-HMG (His6 retained) K73A (P48431 other isoform, or with tags, fused parts or gaps K73A | K73A K73A): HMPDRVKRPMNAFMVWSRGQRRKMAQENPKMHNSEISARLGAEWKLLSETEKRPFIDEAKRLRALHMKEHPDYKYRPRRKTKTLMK
Procedure, shortened: as §1

[28] = biological target: Sox2-HMG (His6 retained) E86A (Homo sapiens, UniProt P48431 38-121, E86A)
Chain of Sox2-HMG (His6 retained) E86A (P48431 other isoform, or with tags, fused parts or gaps E86A | E86A E86A): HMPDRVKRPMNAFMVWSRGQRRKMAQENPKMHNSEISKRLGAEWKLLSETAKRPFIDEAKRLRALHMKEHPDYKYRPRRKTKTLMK
Procedure, shortened: as §1

[29] = biological target: Sox2-HMG (His6 retained) R53A (Homo sapiens, UniProt P48431 38-121, R53A)
Chain of Sox2-HMG (His6 retained) R53A (P48431 other isoform, or with tags, fused parts or gaps R53A | R53A R53A): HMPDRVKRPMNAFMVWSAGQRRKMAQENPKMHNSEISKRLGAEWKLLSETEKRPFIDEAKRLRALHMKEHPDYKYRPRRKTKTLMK
Procedure, shortened: as §1

[30] = biological target: Sox2-HMG (His6 retained) R113A (Homo sapiens, UniProt P48431 38-121, R113A)
Chain of Sox2-HMG (His6 retained) R113A (P48431 other isoform, or with tags, fused parts or gaps R113A | R113A R113A): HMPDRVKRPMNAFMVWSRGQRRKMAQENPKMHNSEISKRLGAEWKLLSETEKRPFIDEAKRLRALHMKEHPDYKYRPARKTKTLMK
Procedure, shortened: as §1

[31] = biological target: Sox2-HMG (His6 retained) T85A (Homo sapiens, UniProt P48431 38-121, T85A)
Chain of Sox2-HMG (His6 retained) T85A (P48431 other isoform, or with tags, fused parts or gaps T85A | T85A T85A): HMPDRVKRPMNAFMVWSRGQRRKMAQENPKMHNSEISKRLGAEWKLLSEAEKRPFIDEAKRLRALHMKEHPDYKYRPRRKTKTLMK
Procedure, shortened: as §1

[32] = biological target: Sox2-HMG (His6 retained) M49A (Homo sapiens, UniProt P48431 38-121, M49A)
Chain of Sox2-HMG (His6 retained) M49A (P48431 other isoform, or with tags, fused parts or gaps M49A | M49A M49A): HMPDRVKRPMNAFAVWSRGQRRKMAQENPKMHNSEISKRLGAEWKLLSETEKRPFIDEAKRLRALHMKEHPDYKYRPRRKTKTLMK
Procedure, shortened: as §1

[33] = biological target: Sox2-HMG (His6 retained) R56A (Homo sapiens, UniProt P48431 38-121, R56A)
Chain of Sox2-HMG (His6 retained) R56A (P48431 other isoform, or with tags, fused parts or gaps R56A | R56A R56A): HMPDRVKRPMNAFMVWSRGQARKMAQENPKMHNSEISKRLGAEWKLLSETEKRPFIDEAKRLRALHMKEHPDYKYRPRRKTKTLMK
Procedure, shortened: as §1

[34] = biological target: Sox2-HMG (His6 retained) K80A (Homo sapiens, UniProt P48431 38-121, K80A)
Chain of Sox2-HMG (His6 retained) K80A (P48431 other isoform, or with tags, fused parts or gaps K80A | K80A K80A): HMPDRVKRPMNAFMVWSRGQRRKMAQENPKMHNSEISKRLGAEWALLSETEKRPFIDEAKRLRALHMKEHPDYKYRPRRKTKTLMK
Procedure, shortened: as §1

[35] = biological target: Sox2-HMG (His6 retained) Y110A (Homo sapiens, UniProt P48431 38-121, Y110A)
Chain of Sox2-HMG (His6 retained) Y110A (P48431 other isoform, or with tags, fused parts or gaps Y110A | Y110A Y110A): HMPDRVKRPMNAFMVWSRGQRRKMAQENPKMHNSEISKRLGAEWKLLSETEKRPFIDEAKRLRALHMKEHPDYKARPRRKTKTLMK
Procedure, shortened: as §1

[36] = biological target: Sox2-HMG (His6 retained) K103A (Homo sapiens, UniProt P48431 38-121, K103A)
Chain of Sox2-HMG (His6 retained) K103A (P48431 other isoform, or with tags, fused parts or gaps K103A | K103A K103A): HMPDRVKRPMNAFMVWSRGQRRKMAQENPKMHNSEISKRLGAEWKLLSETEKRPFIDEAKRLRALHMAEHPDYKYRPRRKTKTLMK
Procedure, shortened: as §1

[37] = biological target: Sox2-HMG (His6 retained) K109A (Homo sapiens, UniProt P48431 38-121, K109A)
Chain of Sox2-HMG (His6 retained) K109A (P48431 other isoform, or with tags, fused parts or gaps K109A | K109A K109A): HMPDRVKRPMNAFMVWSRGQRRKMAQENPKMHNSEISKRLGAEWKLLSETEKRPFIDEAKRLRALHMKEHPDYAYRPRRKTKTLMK
Procedure, shortened: as §1

[38] = biological target: Sox2-HMG (His6 retained) R43A (Homo sapiens, UniProt P48431 38-121, R43A)
Chain of Sox2-HMG (His6 retained) R43A (P48431 other isoform, or with tags, fused parts or gaps R43A | R43A R43A): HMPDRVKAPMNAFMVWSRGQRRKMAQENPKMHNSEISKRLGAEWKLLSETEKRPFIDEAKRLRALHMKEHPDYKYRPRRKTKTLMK
Procedure, shortened: as §1

[39] = biological target: Sox2-HMG (His6 retained) R57A (Homo sapiens, UniProt P48431 38-121, R57A)
Chain of Sox2-HMG (His6 retained) R57A (P48431 other isoform, or with tags, fused parts or gaps R57A | R57A R57A): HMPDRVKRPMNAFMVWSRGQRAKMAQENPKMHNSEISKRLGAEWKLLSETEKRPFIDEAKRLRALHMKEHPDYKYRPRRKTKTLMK
Procedure, shortened: as §1

[40] = biological target: Sox2-HMG (His6 retained) R98A (Homo sapiens, UniProt P48431 38-121, R98A)
Chain of Sox2-HMG (His6 retained) R98A (P48431 other isoform, or with tags, fused parts or gaps R98A | R98A R98A): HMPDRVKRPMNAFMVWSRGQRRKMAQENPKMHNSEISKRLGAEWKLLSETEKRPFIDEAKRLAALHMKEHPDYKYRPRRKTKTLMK
Procedure, shortened: as §1

[41] = biological target: Sox2-HMG (His6 retained) N68A (Homo sapiens, UniProt P48431 38-121, N68A)
Chain of Sox2-HMG (His6 retained) N68A (P48431 other isoform, or with tags, fused parts or gaps N68A | N68A N68A): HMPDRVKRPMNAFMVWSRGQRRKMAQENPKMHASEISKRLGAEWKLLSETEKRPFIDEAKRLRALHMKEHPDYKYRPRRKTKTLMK
Procedure, shortened: as §1

[42] = biological target: Sox2-HMG (His6 retained) P112A (Homo sapiens, UniProt P48431 38-121, P112A)
Chain of Sox2-HMG (His6 retained) P112A (P48431 other isoform, or with tags, fused parts or gaps P112A | P112A P112A): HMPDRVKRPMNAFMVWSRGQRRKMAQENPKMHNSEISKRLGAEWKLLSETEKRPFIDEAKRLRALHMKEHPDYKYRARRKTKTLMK
Procedure, shortened: as §1

[43] = biological target: Sox2-HMG (His6 retained) N46A (Homo sapiens, UniProt P48431 38-121, N46A)
Chain of Sox2-HMG (His6 retained) N46A (P48431 other isoform, or with tags, fused parts or gaps N46A | N46A N46A): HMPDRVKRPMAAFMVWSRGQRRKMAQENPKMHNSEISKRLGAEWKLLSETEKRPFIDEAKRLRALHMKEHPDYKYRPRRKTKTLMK
Procedure, shortened: as §1

[44] = biological target: Sox2-HMG (His6 retained) K65A (Homo sapiens, UniProt P48431 38-121, K65A)
Chain of Sox2-HMG (His6 retained) K65A (P48431 other isoform, or with tags, fused parts or gaps K65A | K65A K65A): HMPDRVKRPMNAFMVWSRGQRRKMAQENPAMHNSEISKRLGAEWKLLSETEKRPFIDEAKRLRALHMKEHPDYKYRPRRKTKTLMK
Procedure, shortened: as §1

[45] = biological target: Sox2-HMG (His6 retained) H101A (Homo sapiens, UniProt P48431 38-121, H101A)
Chain of Sox2-HMG (His6 retained) H101A (P48431 other isoform, or with tags, fused parts or gaps H101A | H101A H101A): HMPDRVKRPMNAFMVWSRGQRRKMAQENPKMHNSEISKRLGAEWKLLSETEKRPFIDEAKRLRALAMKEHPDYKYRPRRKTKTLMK
Procedure, shortened: as §1

[46] = biological target: Sox2-HMG (His6 retained) P64A (Homo sapiens, UniProt P48431 38-121, P64A)
Chain of Sox2-HMG (His6 retained) P64A (P48431 other isoform, or with tags, fused parts or gaps P64A | P64A P64A): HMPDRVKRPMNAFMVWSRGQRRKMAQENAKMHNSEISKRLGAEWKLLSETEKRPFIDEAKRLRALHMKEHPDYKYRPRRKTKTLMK
Procedure, shortened: as §1

[47] = biological target: Sox2-HMG (His6 retained) M66A (Homo sapiens, UniProt P48431 38-121, M66A)
Chain of Sox2-HMG (His6 retained) M66A (P48431 other isoform, or with tags, fused parts or gaps M66A | M66A M66A): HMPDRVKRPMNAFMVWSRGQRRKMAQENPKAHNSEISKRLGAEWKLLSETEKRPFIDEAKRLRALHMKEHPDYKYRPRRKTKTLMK
Procedure, shortened: as §1

[48] = biological target: Sox2-HMG (His6 retained) H105A (Homo sapiens, UniProt P48431 38-121, H105A)
Chain of Sox2-HMG (His6 retained) H105A (P48431 other isoform, or with tags, fused parts or gaps H105A | H105A H105A): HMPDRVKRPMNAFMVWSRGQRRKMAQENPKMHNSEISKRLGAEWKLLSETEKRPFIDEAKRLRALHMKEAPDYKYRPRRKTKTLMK
Procedure, shortened: as §1

Chain of Sox2-HMG (His6 retained) E78A (P48431 other isoform, or with tags, fused parts or gaps E78A | E78A E78A): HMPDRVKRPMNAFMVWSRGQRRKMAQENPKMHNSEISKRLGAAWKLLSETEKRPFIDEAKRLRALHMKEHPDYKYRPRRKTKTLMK

CGCGCCTTTGTTCCCGGGT was tested, and the binding signal [1] was 2.2 ± 1 Kd(mutant)/Kd(WT), the binding signal [2] was 1.4 ± 0.4 Kd(mutant)/Kd(WT) and the binding signal [3] was 1.1 ± 0.3 Kd(mutant)/Kd(WT). The binding signal [4] was 1.1 ± 0.5 Kd(mutant)/Kd(WT), the binding signal [5] was 2.4 ± 0.7 Kd(mutant)/Kd(WT) and the binding signal [6] was 2.8 ± 1.8 Kd(mutant)/Kd(WT). For the same sequence, the binding signal [7] was 1.4 ± 0.7 Kd(mutant)/Kd(WT), the binding signal [8] was 2.9 ± 1.4 Kd(mutant)/Kd(WT) and the binding signal [9] was 5.8 ± 1 Kd(mutant)/Kd(WT). For the same sequence, the binding signal [10] was 0.7 ± 0.4 Kd(mutant)/Kd(WT), the binding signal [11] was 9.3 ± 1.4 Kd(mutant)/Kd(WT) and the binding signal [12] was 490 ± 20 Kd(mutant)/Kd(WT). For the same sequence, the binding signal [13] was 0.6 ± 0.3 Kd(mutant)/Kd(WT), the binding signal [14] was 6.1 ± 2.2 Kd(mutant)/Kd(WT) and the binding signal [15] was 1.1 ± 0.5 Kd(mutant)/Kd(WT). For the same sequence, the binding signal [16] was 1.6 ± 1.1 Kd(mutant)/Kd(WT), the binding signal [17] was 2 ± 1.9 Kd(mutant)/Kd(WT) and the binding signal [18] was 17 ± 2.8 Kd(mutant)/Kd(WT). For the same sequence, the binding signal [19] was 0.9 ± 0.2 Kd(mutant)/Kd(WT), the binding signal [20] was 3 ± 0.8 Kd(mutant)/Kd(WT) and the binding signal [21] was 1.6 ± 0.3 Kd(mutant)/Kd(WT). For the same sequence, the binding signal [22] was 1.1 ± 1.1 Kd(mutant)/Kd(WT), the binding signal [23] was 420 ± 120 Kd(mutant)/Kd(WT) and the binding signal [24] was 0.7 ± 0.4 Kd(mutant)/Kd(WT). For the same sequence, the binding signal [25] was 0.6 ± 0.2 Kd(mutant)/Kd(WT), the binding signal [26] was 1.3 ± 0.7 Kd(mutant)/Kd(WT) and the binding signal [27] was 3 ± 0.6 Kd(mutant)/Kd(WT). For the same sequence, the binding signal [28] was 0.8 ± 0.1 Kd(mutant)/Kd(WT), the binding signal [29] was 0.7 ± 0.2 Kd(mutant)/Kd(WT) and the binding signal [30] was 0.6 ± 0.5 Kd(mutant)/Kd(WT). For the same sequence, the binding signal [31] was 2.8 ± 0.3 Kd(mutant)/Kd(WT), the binding signal [32] was 30 ± 5.4 Kd(mutant)/Kd(WT) and the binding signal [33] was 190 ± 70 Kd(mutant)/Kd(WT). The binding signal [34] was 2.8 ± 0.9 Kd(mutant)/Kd(WT), the binding signal [35] was 7.5 ± 3.5 Kd(mutant)/Kd(WT) and the binding signal [36] was 1.4 ± 1.3 Kd(mutant)/Kd(WT). For the same sequence, the binding signal [37] was 3.2 ± 0.8 Kd(mutant)/Kd(WT), the binding signal [38] was 8.5 ± 2.2 Kd(mutant)/Kd(WT) and the binding signal [39] was 0.8 ± 0.3 Kd(mutant)/Kd(WT). The binding signal [40] was 0.8 ± 0.5 Kd(mutant)/Kd(WT), the binding signal [41] was 1.1 ± 0.5 Kd(mutant)/Kd(WT) and the binding signal [42] was 2.7 ± 1.2 Kd(mutant)/Kd(WT). For the same sequence, the binding signal [43] was 15 ± 8.4 Kd(mutant)/Kd(WT), the binding signal [44] was 8.5 ± 1 Kd(mutant)/Kd(WT) and the binding signal [45] was 1.9 ± 0.2 Kd(mutant)/Kd(WT). For the same sequence, the binding signal [46] was 2.6 ± 0.1 Kd(mutant)/Kd(WT), the binding signal [47] was 1.8 ± 0.9 Kd(mutant)/Kd(WT) and the binding signal [48] was 1.7 ± 1.9 Kd(mutant)/Kd(WT).

— paper PMC7156710, “The Sox2 transcription factor binds RNA”
